# Mtb BioA inh = inhibitors of Mycobacterium tuberculosis BioA enzyme; purified M. tuberculosis BioA enzyme, plate reader; inhibition, % at 9.99 µM; 360,000 compounds, 0.096% hits; in the data active = inhibition above about 40%
# GDH-TPI counter-1 = counter-screen for M. tuberculosis FBA inhibitors: GDH-TPI coupled enzymes; GDH-TPI coupled enzyme counterscreen, NADH absorbance; inhibition, % at 4.8 µM; 360,000 compounds, 1.2% hits; AID 588335; in the data active = inhibition above about 30%;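 note: 0% = DMSO wells and 100% = wells lacking the enzyme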
# FadD28 binding = inhibitors of Mycobacterium tuberculosis FadD28 bisubstrate binding | FadD28 bisubstrate probe binding, fluorescence polarization | inhibition, % at 12.5 µM | 360,000 compounds, 0.22% hits | AID 588549; in the data active = inhibition above about 8.5%, passing the limit was not always enough
# Mtb FBA inh = inhibitors of M. tuberculosis fructose-bisphosphate aldolase; P9WQA3; inhibition, % at 1 µM; 360,000 compounds, 2.3% hits; purified M. tuberculosis FBA, fluorescence read-out;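 note: 0% = vehicle and 100% = reference inhibitor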
# Target sequence (P9WQA3 whole entry, looked up): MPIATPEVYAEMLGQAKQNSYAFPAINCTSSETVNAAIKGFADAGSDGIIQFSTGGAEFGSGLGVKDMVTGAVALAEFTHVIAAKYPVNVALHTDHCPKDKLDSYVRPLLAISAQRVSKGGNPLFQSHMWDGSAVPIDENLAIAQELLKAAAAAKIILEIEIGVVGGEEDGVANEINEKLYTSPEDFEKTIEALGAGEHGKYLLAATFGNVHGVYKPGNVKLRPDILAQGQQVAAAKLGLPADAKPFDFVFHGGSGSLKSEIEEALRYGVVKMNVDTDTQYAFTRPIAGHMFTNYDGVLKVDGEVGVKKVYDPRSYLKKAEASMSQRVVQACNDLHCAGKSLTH
# Mtb hypoxia rep = Mtb hypoxia fluorescent reporter inhibition. M. tuberculosis hypoxia-regulated fluorescent reporter, fluorescence. fluorescence inhibition, % (concentration not given with the values). 300,000 compounds, 0.1% hits. AID 1159583; in the data active = fluorescence inhibition mostly above about 23%, no sharp cut-off; inactive = mostly below about 17%
# Mtb FBA inh conf = Mtb FBA inhibition, confirmed; shares compounds with Mtb FBA inh; purified M. tuberculosis FBA, fluorescence read-out; inhibition, % at 1 µM; 5,600 compounds, 78% hits; AID 651616;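 note: 0% = vehicle wells and 100% = reference inhibitor wells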
# GDH-TPI counter-2 = inhibits GDH-TPI coupling enzymes, flagging Mtb FBA hits; shares compounds with Mtb FBA inh; GDH-TPI coupled enzyme counterscreen, fluorescence; inhibition, % at 1 µM; 5,600 compounds, 81% hits; in the data active = inhibition above about 10%
# GDH-TPI DR = inhibits GDH-TPI coupling enzymes in dose response. IC50, µM. 170 compounds, 79% hits. AID 652145. GDH-TPI coupled enzyme assay, fluorescence, artifact counterscreen. shares compounds with Mtb FBA inh; call rule not given here
# * = called active by the depositor; x = no result given; + = active, no number. Hits are enriched below; roughly 2.9% of the tested compounds scored in any of these assays. Cut-off read from the data, not from the text of the source, unless noted: active = inhibition above about 27%; inactive = the rest.
SMILES,Mtb BioA inh,GDH-TPI counter-1,FadD28 binding,Mtb FBA inh,Mtb hypoxia rep,Mtb FBA inh conf,GDH-TPI counter-2,others
COc1ccc2nc(-c3ccccc3)cc(C(=O)OCC(=O)N3CC(C)OC(C)C3)c2c1 (stereo not given),0.5,9.6,-0.2,110.4*,2.1,38.1*,29.8*,
Cc1cccc(S(=O)(=O)N2C[C@H](O)COC[C@H]3O[C@@H](CC(=O)NCCCN4CCOCC4)CC[C@@H]32)c1,-0.4,x,x,x,x,x,x,
C/C(=N\NC(=O)c1ccc(N2CCCC2=O)cc1)c1ccccc1,x,-5.9,x,-0.4,x,x,x,
CCC(C)Sc1cccc(-c2nc3ccccn3c2NCc2ccccc2)c1 (stereo not given),-1.8,5.4,0.3,32.3*,5.5,113.4*,91.5*,
COc1c2ccoc2nc2c(OC)cccc12,-1.2,14.2,-1.0,55.2*,24.1,112.8*,97.0*,
O=c1oc2cc(OCc3c(F)c(F)c(F)c(F)c3F)ccc2cc1-c1ccccn1,x,-0.7,-1.4,3.8,14.2,x,x,
COc1ccc(C=NNc2ncnc3scc(-c4ccccc4)c23)cc1OC,x,x,x,x,0.8,x,x,
C=C1CCN(C(C(=O)Nc2ccc(OC)cc2)C(C)C)S(=O)(=O)c2ccccc21 (stereo not given),x,x,x,x,5.8,x,x,
CN1CCc2c(sc(/N=C/c3ccco3)c2C(N)=O)C1,-6.2,21.1,-0.5,39.5*,x,42.3*,24.2*,
COc1ccc2cc(CCNC(=O)c3ccc(S(=O)(=O)N4CCOCC4)cc3)c(=O)[nH]c2c1,-1.6,15.1,-3.9,78.5*,-7.0,105.2*,85.1*,
CN(C)C(=O)Oc1ccc(-c2cn3cc(C(F)(F)F)ccc3n2)cc1,0.1,5.8,-2.9,34.2*,2.0,70.0*,58.5*,
COc1ccc(C2CC(=O)C=C(c3ccc(SC)cc3)C2)cc1OC (stereo not given),x,x,x,x,-2.9,x,x,
C[C@@H]1CN([C@H](C)CO)C(=O)Cc2cc(NC(=O)C3CCCCC3)ccc2O[C@H]1CN(C)C(=O)Nc1ccc2c(c1)OCO2,5.3,x,x,x,x,x,x,
CCCC(=O)Nc1ccc2c(c1)OC[C@@H](C)N(C(=O)CC1CC1)C[C@H](C)[C@@H](OC)CN(C)C2=O,-0.4,x,x,x,x,x,x,
Cc1cccc(-c2nc(C#N)c(NCc3ccco3)o2)c1,2.6,4.8,-2.9,47.6*,x,165.0*,135.3*,
CO[C@@H](CN(C)C(=O)c1cnccn1)[C@@H](C)CN([C@H](C)CO)S(=O)(=O)c1ccccc1,-1.0,x,x,x,x,x,x,
Cc1noc(C)c1S(=O)(=O)Nc1ccc2c(c1)C(=O)N([C@H](C)CO)C[C@H](C)[C@H](CN(C)C(=O)c1ccncc1)OCCCC[C@H](C)O2,0.1,x,x,x,x,x,x,
NC(=O)c1sc2nc(-c3cccs3)ccc2c1N,-0.1,25.0,0.8,75.6*,2.0,62.5*,55.6*,
CC(C)(C)c1ccc(C2CC2C(=O)NN=Cc2ccc[nH]2)cc1 (stereo not given),x,x,x,x,7.0,x,x,
CC(=O)Nc1cccc(OCc2cnc(Cl)s2)c1,-1.0,-9.2,-2.9,-4.8,-3.0,x,x,
O=c1c(CO)cc(CO)cc(CO)c1O,x,25.8,0.1,-5.0,10.1,x,x,
C[C@@H]1CN([C@@H](C)CO)C(=O)c2cc(C#Cc3cccnc3)cnc2O[C@@H]1CN(C)Cc1ccccc1,0.4,x,x,x,x,x,x,
C[C@@H]1CCCCO[C@@H](CN(C)Cc2ccc(C(=O)O)cc2)[C@H](C)CN([C@@H](C)CO)C(=O)c2cc(NC(=O)CCCN(C)C)ccc2O1,-0.1,x,x,x,x,x,x,
OC1c2c(F)cccc2N=C2CCCCN21 (stereo not given),2.2,-1.0,-1.3,37.6*,x,176.4*,161.8*,
O=C(NN=Cc1ccc([N+](=O)[O-])s1)c1ccccc1Br,x,x,x,x,16.5,x,x,
SMILES,Mtb BioA inh,GDH-TPI counter-1,FadD28 binding,Mtb FBA inh,Mtb hypoxia rep,Mtb FBA inh conf,GDH-TPI counter-2,others
O=C(Cn1nc2n(c1=O)-c1ccccc1SC2)NN=Cc1cccnc1,x,x,x,x,5.2,x,x,
CCNC(=O)C[C@H]1CC[C@@H]2[C@H](COc3ccc(NC(=O)Nc4ccccc4Cl)cc3C(=O)N2C)O1,2.4,x,x,x,x,x,x,
N#Cc1nc(Cc2ccccc2)oc1N1CCC(C(N)=O)CC1,2.1,2.3,-0.2,-2.0,8.6,x,x,
Cc1csc2ncc(C(=O)NCCC(c3ccccc3)c3ccccc3)c(=O)n12,-1.4,18.8,-6.0,33.5*,7.7,100.8*,56.7*,
C[C@H]1COc2c(N3CCN(C)CC3)c(F)cc3c(=O)c(C(=O)O)cn1c23,-3.6,21.2,1.0,54.7*,x,+,162.0*,
CCCCn1c(N)c(N(CC(C)C)C(=O)CSc2n[nH]c(-c3ccc(C)cc3)n2)c(=O)[nH]c1=O,x,13.8,-2.8,67.1*,-1.1,69.5*,44.3*,
COCCNc1oc(-c2ccc(F)cc2)nc1C#N,-0.4,9.1,-1.6,107.1*,5.9,7.7,-0.5,
COC(=O)CCCC1CC2(CC(CCCO[Si](C)(C)C(C)(C)C)N1C(=O)OC(C)(C)C)OCCO2 (stereo not given),x,x,x,x,2.7,x,x,
COc1ccc(S(=O)(=O)N(C)C[C@@H]2OCCCC[C@H](C)Oc3ccc(NC(=O)Nc4ccc(F)cc4)cc3C(=O)N([C@@H](C)CO)C[C@@H]2C)cc1,-2.5,x,x,x,x,x,x,
Cc1ccc(-c2ccc(/C=N/NC(=O)Cc3nnc(N)s3)o2)cc1Cl,0.2,29.1,-7.9,1.8,x,x,x,
Nc1cc(OC(=O)c2ccco2)nn1S(=O)(=O)c1ccc(F)cc1,1.8,-5.2,-2.3,29.7*,9.1,+,141.8*,
c1ccc(Cn2c(-c3ccccc3)nc3nc4ccccc4nc32)cc1,-0.7,43.2*,-0.9,56.3*,13.6,161.1*,132.0*,
Cc1ccc(N2CC(NS(=O)(=O)c3cccnc3)CC2=O)cc1C (stereo not given),x,-2.1,-0.2,3.8,-11.9,x,x,
CCN1C(=O)c2cccc3c(S(=O)(=O)N4CCCC4C(=O)O)ccc1c23 (stereo not given),1.0,14.9,-2.1,6.7,5.6,x,x,
COc1ccc(CC(=O)N2CCN(c3ccc(C4=NNC(=O)CC4C)cc3)CC2)cc1 (stereo not given),-0.5,22.4,3.9,31.9*,x,162.0*,131.8*,
COc1cc(C=NNC(=O)C(=O)NCc2cccnc2)ccc1O,x,x,x,x,-1.1,x,x,
C(=C\c1nccc2c1[nH]c1ccccc12)/c1ccccc1,x,7.4,-6.6,90.6*,x,11.1,0.1,GDH-TPI DR=1.06*
CCc1c(O)c(C(C)=NO)c(=O)n(-c2ccccc2)c1-c1ccccc1,x,x,x,x,7.3,x,x,
CCc1ccc(C(=O)C[n+]2cccc3cc(OC)ccc32)cc1,-1.0,6.5,-1.9,40.5*,18.6,25.6,19.6*,

# Source: PubChem
